# According to PubChem BioAssay (Tox21):
# Results filed as inconclusive are left out. Entries that show only a call come without a potency. Active and inactive are the calls of the source. Calls come from the whole dose curve; as a rule, active = well fitted inhibition curve with a large enough effect in the signal ratio in the repeat runs (not every such curve was filed as active); inconclusive = weak or mixed curves, or effect the other way; inactive = flat fitted curve, though single readings scatter; the % refers to the signal ratio.
# Assay: cAMP Responsive Elements (CRE) small molecule antagonists, cell-based qHTS assay (AID 1963591)
# Details: CRE-bla HEK293T, beta-lactamase FRET ratio; series mostly up to 92.4 µM
# Description: U.S. Tox21 Program National Center for Advancing Translational Sciences [NCATS] Division of Preclinical Innovation [DPI] U.S. Environmental Protection Agency [EPA] National Institutes of Environmental Health Sciences [NIEHS] National Toxicology Program [NTP] U.S. Food and Drug Administration [FDA] Tox21 Assay Overview: CREB (cyclic-AMP Responsive Element Binding Protein) is a cellular transcription factor. It binds to certain DNA sequences called cAMP Responsive Elements (CRE) and regulates the transcription of the genes. […] This cell line can be used to find agonists/antagonists of the cyclic AMP signaling pathway. The activation of the report gene under culture conditions can be detected by fluorescence intensity. This cell line has been used to screen the Tox21 10K compound library to […].
# Tox21 Assay Protocol Summary: CRE-bla Hek 293T cells were suspended in assay medium (DMEM containing 10% dialyzed FBS, 0.1 mM NEAA, 1 mM sodium pyruvate and 25 mM HEPES) and dispensed at 2,000 cells/4 uL /well into 1536-well black wall/clear bottom plates using a Multidrop Combi (ThermoFisher Scientific, Waltham, MA) dispenser. After the assay plates were incubated at 37 C/5% CO2 for 18 hrs, 23 nL of compounds dissolved in DMSO, positive controls or DMSO only was transferred to the assay plate by a pintool workstation (Kalypsys, San Diego, CA), followed by addition of 1 […] uL of 1.25uM NKH477 (0.25 uM as final concentration) in assay medium using a Flying Reagent Dispenser (Aurora Discovery, San Diego, CA). The plates were incubated at 37 C and 5% CO2 for 3 hrs. Then 1 uL of LiveBLAzer B/G FRET substrate (Invitrogen, Carlsbad, CA) was added to each well using Bioraptr Flying Reagent Dispenser (FRD, Aurora Discovery, San Diego, CA). The plates were incubated at room temperature for 2 h.
# Potency is the fitted concentration of half-maximal effect.
SMILES,Potency,"activity change, negative = inhibition"
CCCC(C)CC (stereo not given),inactive,
CC/C=C\CCOC(C)OCC (stereo not given),inactive,
CCCCNc1ccc(C(=O)OCCN(CC)CC)cc1,inactive,
CC(C)CCCCCCOC(=O)C1CCCCC1C(=O)OCCCCCCC(C)C (stereo not given),inactive,
CCCCCc1ccc(O)cc1,inactive,
CCCC1CCC(=O)CC1,inactive,
CC1CCC(CO)CC1 (stereo not given),inactive,
O=C1CCC/C=C\CCCCCCCCCC1,inactive,
CC(CN(CCN(CC(C)OCCO)CC(C)OCCO)CC(C)OCCO)OCCO (stereo not given),inactive,
C/C=C/C=C/CO,inactive,
CCC(CC)CO,inactive,
Cc1ccccc1N=C(N)Nc1ccccc1C,inactive,
CC(C)COC(=O)CC(C(=O)OCC(C)C)S(=O)(=O)O (stereo not given),inactive,
O=CN(CCO)CCO,inactive,
CC(=O)CC(=O)Nc1ccc(S(=O)(=O)O)cc1,inactive,
O=c1[nH]c(=O)n([C@H]2C[C@H](O)[C@@H](CO)O2)cc1C(F)(F)F,inactive,
CC(=O)Nc1ccc(O)cc1,inactive,
CCN(CCC#N)c1ccccc1,inactive,
CCCCCCCC#N,inactive,
CCCCCCCCCCCCCCC,inactive,

SMILES,Potency,"activity change, negative = inhibition"
C=CCOc1ccccc1OCC(O)CNC(C)C (stereo not given),inactive,
COC(=O)CC(C)CCC=C(C)C (stereo not given),inactive,
O=C(C(=O)c1ccc(Br)cc1)c1ccc(Br)cc1,,-9.38% [at 18.9 µM] (inactive)
CC(=O)Oc1cccc(C)c1,inactive,
CCCCc1ccc2nc(NC(=O)OC)[nH]c2c1,inactive,
CCCC(CCC)(C(=O)OCC)C(=O)OCC,inactive,
CCCCCCCCCCC[C@@H](C[C@@H]1OC(=O)[C@H]1CCCCCC)OC(=O)[C@H](CC(C)C)NC=O,inactive,
CCC(C)(CCC(C)C)C(=O)[O-].CCC(C)(CCC(C)C)C(=O)[O-].[Zn+2] (stereo not given),inactive,
COC(C)CCO (stereo not given),inactive,
CCCCOc1ccc(CC(=O)NO)cc1,inactive,
CC(=O)OCC(C)OC(C)=O (stereo not given),inactive,
O=c1[nH]c(=O)n([C@H]2C[C@H](O)[C@@H](CO)O2)cc1F,inactive,
O=C1Nc2ccc([N+](=O)[O-])cc2C1=O,inactive,
CC(C)C(OC(=O)c1ccccc1)C(C)(C)COC(=O)c1ccccc1 (stereo not given),inactive,
ClCCOCCOCCCl,inactive,
Nc1ccn(C2CO[C@H](CO)O2)c(=O)n1 (stereo not given in full),inactive,
CCCCCCCCCCCCCCC[C@H](O)[C@@H](N)CO,inactive,
Cc1[nH]cnc1C[C@H]1CCc2c(C)c3ccccc3n2C1=O,inactive,
C/C=C1\[C@H]2C=C(C)C[C@]1(N)c1ccc(=O)[nH]c1C2,inactive,
CCCCC(CC)CN=C(N)NC(N)=NCCCCCCN=C(N)NC(N)=NCC(CC)CCCC (stereo not given),29.8 µM (active),
